APP 5UTR inh: inhibitors of APP translation via 5'UTR reporter, primary screen, APP 5'UTR luciferase, SH-SY5Y cells; SH-SY5Y APP 5'UTR-luciferase reporter, luminescence; inhibition, % at 2 µM; hit rate 0.82% among 190,000; AID 1285, 2008;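 active means inhibition above a set limit, derived from the sample mean plus 3 SD, cut at about 45% in these data; inconclusive means one replicate passes the limit while the other fails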
IEC-6 cytotox: cytotoxicity in IEC-6 intestinal epithelial cells, primary screen, cytotoxicity control for KLF5 inhibitor project, cell-based, luminescence. IEC-6 cytotoxicity, luminescence viability. inhibition, % at 5 µM. hit rate 0.78% among 290,000; in the data active means inhibition above about 22%
aSyn 5UTR inh: MLPCN primary screen, SNCA 5' untranslated region; hit rate 0.82% among 300,000; AID 1813, 2009; inhibition, % (tested at 7.5 µM); alpha-synuclein 5'UTR reporter, inhibitor activity; in the data active means inhibition above about 60%; inconclusive means no clear call, values can overlap the other calls;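 further: H4 neuroglioblastoma cells stably carrying SNCA 5'UTR luciferase fusion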
KLF5 inh: KLF5 expression inhibitors, primary screen, DLD-1 cells, luminescence | AID 1700, 2009 | DLD-1 KLF5 promoter-luciferase reporter | hit rate 0.23% among 290,000 | inhibition, % at 5 µM;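 active means inhibition above a per-plate limit of that plate's mean compound inhibition plus 3 SD, cut at about 60% in these data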;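 further: higher means less KLF5 promoter-driven luciferase light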
Ba/F3 V617F tox: reduced viability of JAK2V617F-dependent Ba/F3 cells, primary screen, JAK2V617F inhibitor project, cell-based, Ba/F3 EpoR-JAK2V617F, luminescence; hit rate 1.1% among 220,000; ATP luminescence; inhibition, % at 5.6 µM;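 active means inhibition above the campaign mean plus 3 SD over all tested compounds, cut at about 24% in these data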;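 further: cytokine-independent growth of Ba/F3 cells driven by EpoR plus mutant JAK2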
BaF3 tox: parental Ba/F3 cell viability inhibition, counter-screen for JAK2V617F inhibitor project, murine pro-B, CellTiter-Glo luminescence | CellTiter-Glo ATP luminescence | inhibition, % at 5.6 µM | hit rate 1.1% among 220,000;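 active means inhibition above a per-campaign cutoff, the mean inhibition of all tested compounds plus 3 SD, cut at about 27% in these data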
Numbers stand for hits; – = inactive; ? = inconclusive; · = no result given. A selection: hits, their analogues and other compounds. The true share with any hit is near 2.2%.

SMILES | APP 5UTR inh | IEC-6 cytotox | aSyn 5UTR inh | KLF5 inh | Ba/F3 V617F tox | BaF3 tox
CCc1ccc(S(=O)(=O)/N=C2\C=CC(=O)c3ccccc32)cc1 | – | – | – | – | – | –
CC(=O)Nc1ccc(Cc2nc3c([nH]2)c(=O)n(C)c(=O)n3C)cc1 | · | – | – | – | – | –
CC(C)c1nc2sc3c(NCc4ccco4)ncnc3c2c2c1COC(C)(C)C2 | – | – | 71 | – | – | –
Nc1cc(=O)[nH]c(SCCSc2cc(Cl)ccc2Cl)n1 | · | – | – | – | · | ·
N=C(N)N=Nc1c(O)[nH]c2ccc(Br)cc12 | – | – | – | – | – | –
CCCN(CCC)C(=O)c1ccc2c(c1)N(CC)C(=O)c1ccccc1S2(=O)=O | · | – | – | – | · | ·
CCN(CC)c1ccc(/C=N/Nc2nc3ccccc3[nH]2)c(O)c1 | – | – | 84 | – | – | –
CCc1c(C)nc2ncnn2c1NCCc1ccc(Cl)cc1 | – | – | – | – | – | 38.6
Oc1c(N=NC(=S)Nc2ccccc2F)c2ccccc2n1Cc1ccccc1 | – | – | 72 | – | – | –
COc1cccc(NC(=O)CSc2nc3ccccc3nc2N2CCCC2)c1 | · | – | – | – | · | ·
CCN(CC1CCCO1)C(=O)CCc1nnc(Cc2ccc3c(c2)OCO3)o1 (stereo not given) | – | – | – | – | – | 81.6
CCC(C)NC(=O)C1CCCN1S(=O)(=O)c1ccc(Cl)cc1 (stereo not given) | – | – | – | – | – | –
O=C(Sc1cccc2cccnc12)c1ccc(F)cc1 | 71.3 | 87.3 | · | – | 43.1 | 40.8
COc1nc(N=C(N)N)nc2ccc(C)cc12 | – | – | – | – | 55 | 56
CCOc1ccc(N2C(=O)C(CC(=O)Nc3ccccc3)N(Cc3ccccn3)C2=S)cc1 (stereo not given) | – | – | – | – | – | 27
Cc1ccc(NC2=C/C(=N\S(=O)(=O)c3cccs3)c3ccccc3C2=O)c(C)c1 | – | – | 118 | – | 56 | 33
CC1(C)N=C(N)NC(Nc2ccc(Br)cc2)=N1 | – | – | – | – | – | 34.5
COc1ccc(CCn2c(C3CCCCC3)nc3c(c(=O)c4ccccc4n3C)c2=O)cc1 | · | – | 75 | – | – | –
CC1CC(=O)c2c(cc3c(-c4c(O)cc(O)c5c(O)c6c(cc45)OC(C)CC6=O)c(O)cc(O)c3c2O)O1 (stereo not given) | 50.0 | – | 70.2 | – | – | –
CCc1ccc(-c2cn3nc(-c4ccccc4)cnc3n2)cc1 | · | – | – | – | – | –
CCOc1ccc(N(C(=O)Nc2ccccc2)C2=NCCC2)cc1 | – | – | – | – | – | –
O=S(=O)(NCc1ccc(F)cc1)c1ccc(-c2cnc(C3CC3)o2)cc1 | · | – | – | – | · | ·
C/C(CC(C)(C)C1CCCCC1)=N\NC(N)=S | – | – | – | – | 80 | 73
CCc1ccc(/C=C2\SC(=S)N(CCCC(=O)Nc3ccccn3)C2=O)cc1 | 51 | – | 73 | – | – | –
Oc1nc(Nc2ccc(F)cc2)sc1/C=C1\C=Nc2ccccc21 | · | – | – | – | – | –
SMILES | APP 5UTR inh | IEC-6 cytotox | aSyn 5UTR inh | KLF5 inh | Ba/F3 V617F tox | BaF3 tox
O=C(O)c1ccccc1C(=O)Nc1ccc(Oc2cccc3ccccc23)cc1 | 59 | – | 94 | – | – | –
Cc1cc(C)c(C)c(S(=O)(=O)N2CCC(C(=O)Nc3ccncc3)CC2)c1C | · | – | – | – | · | ·
COc1ccc(S(=O)(=O)NCC2CCCN(Cc3ccc(O)cc3)C2)cc1 (stereo not given) | · | – | – | – | · | ·
CSc1nc(-c2ccccc2)nc(NC(=O)C(C)C)c1C(C)=O | 54.0 | – | – | – | – | –
CCOC(=O)N1CCN(c2ncnc3c2[nH]c2ccc(OC)cc23)CC1 | – | – | – | – | – | –
O=C1CC(c2ccccc2)Cc2nc3ncnn3cc21 (stereo not given) | – | – | – | – | 77 | 80
CC(C(=O)N1CCCCCC1)c1ccc([N+](=O)[O-])cc1 (stereo not given) | – | – | – | – | – | –
O=C(Nc1ccc(C(=O)NCCCN2CCN(c3ccc(F)cc3)CC2)cc1)C1=CSCCO1 | · | – | – | – | · | ·
Cc1c(Cl)cccc1NC(=S)N=Nc1c(O)n(CN2CCOCC2)c2ccccc12 | 46 | – | 64 | – | – | –
COc1ccc2nc(Nc3nc(CSc4nc5ccccc5[nH]4)cc(=O)[nH]3)nc(C)c2c1 | – | – | 103 | – | – | –
Cc1c(Cl)cccc1N(CC(=O)NC(C)c1ccccc1)S(C)(=O)=O (stereo not given) | · | – | – | – | · | ·
Cc1cc(C(=O)NCC(C)(C)N2CCOCC2)c(C)o1 | · | · | – | · | · | ·
COc1ccc(C(=O)NCc2ccc3c(c2)CCO3)cc1 | · | – | – | – | – | –
CNC(=S)N/N=C(\C)c1ccc(N2CCOCC2)cc1 | – | – | – | – | 96 | 41
CCOc1ccc(N2Cc3ccccc3C2)cc1 | – | – | – | – | – | –
Cc1ccc(Cl)c(NC(=O)COC(=O)c2ccccc2C(=O)c2ccc(Cl)c([N+](=O)[O-])c2)c1Cl | 52.5 | – | – | – | – | –
Cc1ccc(-c2c[n+](Cc3ccc(Cl)cc3)c3n2CCC3)cc1 | · | – | – | – | 87 | 73
CC(C)CCNC(=O)C(=O)NCC1OCCCN1S(=O)(=O)c1cccs1 (stereo not given) | · | – | – | – | · | ·
Cc1nc([N+](=O)[O-])cn1Cc1cccc([N+](=O)[O-])c1 | – | – | – | – | – | –
N#CCCS(=O)(=O)c1nnnn1-c1ccccc1 | – | – | · | – | 25.4 | –
CCC(=O)Nc1ccc(NC(=O)c2ccco2)cc1 | – | – | – | – | – | –
CC(=NCCc1c(C)[nH]c2ccc(OC(F)(F)F)cc12)C1=C(O)CC(c2ccccc2)CC1=O (stereo not given) | – | – | – | – | – | –
Cc1cc(=O)n(-c2ccc(C(=O)O)cc2)[nH]1 | – | – | – | – | – | –
C[n+]1c2n(c3ccccc31)N=C(c1ccc(Cl)cc1)CS2 | – | – | – | – | 78.1 | 67.3
Oc1ccc(N=Nc2ccc3c(c2)OCCO3)c2ncccc12 | · | – | – | – | 92.3 | 66.6
SMILES | APP 5UTR inh | IEC-6 cytotox | aSyn 5UTR inh | KLF5 inh | Ba/F3 V617F tox | BaF3 tox
CC(=O)Oc1ccc(N2C(=O)c3cccc4c([N+](=O)[O-])ccc(c34)C2=O)cc1 | · | – | – | – | · | ·
CCN(CC)CCN(C(=O)c1ccc2c(c1)OCCO2)c1nc2cc3c(cc2s1)OCO3 | · | – | – | – | · | ·
C=CCOc1ccccc1/C=N/NC(=O)Cc1ccc(C)cc1 | · | – | – | – | · | ·
OCCCNC(=S)Nc1ccc2nc(-c3ccccn3)c(-c3ccccn3)nc2c1 | – | – | – | – | 85 | 71
COc1ccc(CCN2CC(C(=O)Nc3ccc(S(C)(=O)=O)cc3)CC2=O)cc1OC (stereo not given) | · | · | – | · | · | ·
C[N+]1=C(/C=C/Nc2ccccc2Cl)C(C)(C)c2ccccc21 | – | – | – | – | 59 | 63
Cc1ccc(NC(=S)NNC(=S)Nc2ccc(C)cc2C)cc1 | 92 | – | 113 | – | 82 | 30
